# Measured values reported in PubChem BioAssay AID504942 (Broad Institute, 2011).
# Measured potencies and affinities stand elsewhere. Activity calls are given as the source filed them. How the calls were made is not given here.
# Test: toxicity to human HeLa cells – cell-based, 48 h, plate reader, cherry-picks, cytotoxicity control, dose response (AID 504942)
row,SMILES,outcome
1,N#CN(Cc1ccccc1)Cc1ccccc1,inactive
2,O=C1N[C@@H](Cc2ccccc2)[C@@H](c2ccco2)O1,inactive
3,O=C(NCC1CC1)c1cc([N+](=O)[O-])cc([N+](=O)[O-])c1,inactive
4,O=CN(c1ccccc1)c1ccc2ccccc2c1,inactive
5,CCOC(=O)c1cc2c(s1)-c1c(C)cccc1OC2,inactive
6,CCNC(=O)COc1ccc2ccccc2c1,inactive
7,CCOC(=O)c1ccc(-c2ccc(CO)o2)cc1,inactive
8,OC(c1cccc(Cl)c1)c1nccc2ccccc12 (stereo not given),inactive
9,Cc1ccc(S(=O)(=O)NCCC(C)C)cc1[N+](=O)[O-],inactive
10,Cc1ccc2nc(-c3ccc4c(c3)OCCO4)cn2c1,inactive
11,N#Cc1cc([N+](=O)[O-])ccc1N1CCCC1,inactive
12,COc1ccc(N=C(C)C2=C(O)CSC2=O)cc1,inactive
13,O=S1(=O)CCOC[C@H](c2ccccc2)N1Cc1cccc(Cl)c1,inactive
14,CSc1nnc(-c2ccc([N+](=O)[O-])cc2)o1,inactive
15,O=C1C=C(c2cc(F)ccc2F)C[C@@H](c2ccc(F)cc2)C1,inactive
16,Clc1cccc(CNCCCSc2ncccn2)c1,inactive
17,COC(=O)c1ccc(NC(=S)N2CCCC2)cc1,inactive
18,CCOc1ccc(CNC2CCCc3ccccc32)cc1 (stereo not given),inactive
19,Cc1cc(C)nc(N(C#N)Cc2ccccc2)n1,inactive
20,CC(C)CCNC(=O)c1cccc(Cl)c1,inactive
21,CCC(C)NS(=O)(=O)c1ccc(OC)c(Cl)c1Cl (stereo not given),inactive
22,Cc1cc(NC(=O)c2c(F)c(F)c(F)c(F)c2F)no1,inactive
23,O=[N+]([O-])c1ccc(-c2cccnc2)cc1,inactive
24,Cc1ccc(S(=O)c2ccc(C)cc2)cc1,inactive
25,Cc1cc(NC(=O)c2cc([N+](=O)[O-])cc([N+](=O)[O-])c2C)no1,inactive
26,CCOC(=O)/C=C(\C)Sc1cc(=O)oc2ccccc12,inactive
27,CO/N=C/c1cn(-c2ccc(Cl)cc2)nn1,inactive
28,CCOC(=O)c1cnc(-c2ccccc2)nc1N,inactive
29,COc1ccc(N2CCN(C(=O)c3ccc(Br)o3)CC2)cc1,inactive
30,N#CC(c1ccc(Cl)cc1)c1cccc(Cl)n1 (stereo not given),inactive
